Common to all, as to experiment: growth (OD600 after 10 h); higher = more growth (less inhibition)
Test [1] concerns E. coli TESEC Alr+ wild-type control. Particulars: compound 0.1 mM; raw OD600 reference: median of DMSO wells 0.241, cell-free background 0.041. The protocol: (§1)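 TESEC Mtb Alr E. coli, or the Alr+ wild-type control, in 384-well plates with Prestwick library compounds at 0.1 mM and 1% DMSO, across arabinose induction levels of 1E3 to 1E7 nM. Growth is read as OD600 after 10 h at 37 °C in triplicate biological replicates.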

In test [2] the test system is E. coli TESEC Mtb Alr. Particulars: compound 0.1 mM. As to the method: as §1
A further test has as its system E. coli TESEC Mtb Asd. Particulars: compound 0.1 mM. As to the method:
(§2)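 TESEC E. coli strains in which the native enzyme is deleted and replaced by arabinose-inducible Mtb Asd, DapB, CysH or TrpD, each grown in its selective medium. Strains were screened against the Prestwick library at 0.1 mM and 1% DMSO in 384-well format at low and high arabinose induction. Growth is read as OD600 after 10 h in triplicate.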

In another test the test system is E. coli TESEC Mtb DapB. Particulars: compound 0.1 mM. As to the method:
as §2

For test [3], the system named is E. coli TESEC Alr+ wild-type control. Particulars: compound 0.1 mM; raw OD600 reference: median of DMSO wells 0.49, cell-free background 0.052. As to the method: (§3)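 TESEC Mtb Alr E. coli (ΔaraC ΔtolC ΔentC Δalr ΔdadX, arabinose-inducible Mtb Alr) or the Alr+ wild-type control strain, grown in defined M9-fructose medium without D-alanine in 96-well plates with Prestwick library compounds at 0.1 mM and 1% DMSO. Low Alr induction is 0.1 µM arabinose and high induction is 10 mM arabinose.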

Test [4] concerns E. coli TESEC Mtb Alr. Particulars: compound 0.1 mM. The protocol:
as §3
The source holds these as a separate data set.

Where [5] appears, read: arabinose 1000 nM, raw OD600 reference: median of DMSO wells 0.294, cell-free background 0.041.
The mark [6] stands for this setting: arabinose 10000 nM, raw OD600 reference: median of DMSO wells 0.264, cell-free background 0.041.
Setting [7] is: arabinose 100000 nM, raw OD600 reference: median of DMSO wells 0.201, cell-free background 0.041.
[8] abbreviates: arabinose 1000000 nM, raw OD600 reference: median of DMSO wells 0.193, cell-free background 0.041.
[9] abbreviates: arabinose 10000000 nM, raw OD600 reference: median of DMSO wells 0.146, cell-free background 0.041.
Setting [10] is: arabinose induction (level): High, raw OD600 reference: median of DMSO wells 0.331, cell-free background 0.041.
[11] abbreviates: arabinose induction (level): Low, raw OD600 reference: median of DMSO wells 0.417, cell-free background 0.041.
The mark [12] stands for this setting: arabinose induction (level): High, raw OD600 reference: median of DMSO wells […], cell-free background 0.041.
[13] abbreviates: arabinose induction (level): Low, raw OD600 reference: median of DMSO wells 0.227, cell-free background 0.041.
Where [14] appears, read: arabinose 100 nM, raw OD600 reference: median of DMSO wells 0.413, cell-free background 0.052.
[15] abbreviates: arabinose 10000000 nM, raw OD600 reference: median of DMSO wells […], cell-free background 0.052.

Growth data for four molecules are collected here from the supplement of paper PMC9262897, “Low-cost anti-mycobacterial drug discovery using engineered E. coli” (Nature Communications, 2022).

Counter-ions that a name gives are not always drawn. ± gives the standard deviation of the averaged measurements.

`CN1C(C)(C)CCCC1(C)C` [Pempidine tartrate]: the growth in test [1] turned out to be 0.245 ± 0.0082; in the test on E. coli TESEC Mtb Alr [2] (setting [5]), 0.307 ± 0.017; in the test on E. coli TESEC Mtb Alr [2] (setting [6]), 0.284 ± 0.0059; in the test with E. coli TESEC Mtb Alr [2] (setting [7]), 0.183 ± 0.026; with E. coli TESEC Mtb Alr [2] (setting [8]) it was 0.196 ± 0.0024; in the test with E. coli TESEC Mtb Alr [2] (setting [9]), 0.143 ± 0.011. The growth in the test with E. coli TESEC Mtb Asd (setting [10]) amounted to 0.343 ± 0.023; in the test with E. coli TESEC Mtb Asd (setting [11]) it was 0.434 ± 0.024; in the test on E. coli TESEC Mtb DapB (setting [12]) it was 0.203 ± 0.024; in the test on E. coli TESEC Mtb DapB (setting [13]), 0.239 ± 0.043; in test [3], 0.572 ± 0.089; in the test on E. coli TESEC Mtb Alr [4] (setting [14]), 0.4074 ± 0.0021. Also, the growth in the test on E. coli TESEC Mtb Alr [4] (setting [15]) was determined as 0.335 ± 0.011.
For `CC(=O)N[C@@H](CS)C(=O)O` [Acetylcysteine], the growth in test [1] came to 0.2422 ± 0.0011; in the test on E. coli TESEC Mtb Alr [2] (setting [5]) it was 0.298 ± 0.0096; with E. coli TESEC Mtb Alr [2] (setting [6]), 0.2731 ± 0.0017; with E. coli TESEC Mtb Alr [2] (setting [7]), 0.203 ± 0.019; in the test on E. coli TESEC Mtb Alr [2] (setting [8]), 0.21 ± 0.012; in the test on E. coli TESEC Mtb Alr [2] (setting [9]), 0.142 ± 0.0051. Besides, the growth in the test with E. coli TESEC Mtb Asd (setting [10]) turned out to be 0.437 ± 0.059; in the test on E. coli TESEC Mtb Asd (setting [11]), 0.393 ± 0.017; in the test with E. coli TESEC Mtb DapB (setting [12]), 0.196 ± 0.014; in the test with E. coli TESEC Mtb DapB (setting [13]) it was 0.232 ± 0.053; in test [3] it was 0.475 ± 0.06; in the test on E. coli TESEC Mtb Alr [4] (setting [14]), 0.4122 ± 0.0033. In the test with E. coli TESEC Mtb Alr [4] (setting [15]), this molecule yielded a growth of 0.344 ± 0.0049.
`Fc1ccc([C@@H]2CCNC[C@H]2COc2ccc3c(c2)OCO3)cc1` [Paroxetine Hydrochloride]: the growth in test [1] came out at 0.178 ± 0.0068; in the test on E. coli TESEC Mtb Alr [2] (setting [5]), 0.172 ± 0.01; in the test on E. coli TESEC Mtb Alr [2] (setting [6]), 0.2021 ± 0.0013; in the test with E. coli TESEC Mtb Alr [2] (setting [7]) it was 0.129 ± 0.0033; in the test on E. coli TESEC Mtb Alr [2] (setting [8]) it was 0.05573 ± 0.00035; with E. coli TESEC Mtb Alr [2] (setting [9]), 0.0552 ± 0.0014. The growth in the test on E. coli TESEC Mtb Asd (setting [10]) came out at 0.133 ± 0.0029; in the test on E. coli TESEC Mtb Asd (setting [11]) it was 0.176 ± 0.0037; with E. coli TESEC Mtb DapB (setting [12]), 0.172 ± 0.027; in the test with E. coli TESEC Mtb DapB (setting [13]) it was 0.178 ± 0.0082; in test [3], 0.444 ± 0.026; in the test with E. coli TESEC Mtb Alr [4] (setting [14]), 0.384 ± 0.0066. The molecule further yielded a growth in the test with E. coli TESEC Mtb Alr [4] (setting [15]) of 0.134 ± 0.073.
Consider `COc1nc(C)nc(Cl)c1NC1=NCCN1` [Moxonidine], for which the growth amounted to 0.241 ± 0.011 in test [1]; 0.298 ± 0.014 in the test with E. coli TESEC Mtb Alr [2] (setting [5]); 0.262 ± 0.0065 in the test with E. coli TESEC Mtb Alr [2] (setting [6]); 0.18 ± 0.013 in the test with E. coli TESEC Mtb Alr [2] (setting [7]); 0.187 ± 0.0025 in the test on E. coli TESEC Mtb Alr [2] (setting [8]); 0.133 ± 0.0069 in the test on E. coli TESEC Mtb Alr [2] (setting [9]). Besides, the growth stood at 0.248 ± 0.033 in the test with E. coli TESEC Mtb Asd (setting [10]); 0.434 ± 0.025 in the test on E. coli TESEC Mtb Asd (setting [11]); 0.209 ± 0.016 in the test with E. coli TESEC Mtb DapB (setting [12]); 0.254 ± 0.017 with E. coli TESEC Mtb DapB (setting [13]); 0.567 ± 0.019 in test [3]; 0.411 ± 0.015 in the test on E. coli TESEC Mtb Alr [4] (setting [14]). Moreover, the growth with E. coli TESEC Mtb Alr [4] (setting [15]) was found to be 0.342 ± 0.02.
